Data taken from PubChem BioAssay AID504332 (National Center for Advancing Translational Sciences (NCATS), 2011).
Among all 350,000 compounds or so, about 31,000 (8.9%) were called active. Entries that show only a call come without a potency. Not shown: some 15% with an inconclusive outcome. This is one part of a sample in which actives are shown more often than they occur. Calls come from the whole dose curve; as a rule, active = well fitted inhibition curve with a large enough effect; inconclusive = small, poorly fitted or top-dose-only effect; inactive = no such curve, though single readings can be large or run the other way.

The compounds below were run against Histone-lysine N-methyltransferase EHMT2 (Homo sapiens) (UniProt Q96KQ7) (assay: qHTS Assay for Inhibitors of Histone Lysine Methyltransferase G9a). Details: G9a H3K9 monomethylation, AlphaScreen, 2 h; series mostly up to 59 µM.
Sequence of Histone-lysine N-methyltransferase EHMT2 (Homo sapiens) (Q96KQ7 913-1193 limits assumed): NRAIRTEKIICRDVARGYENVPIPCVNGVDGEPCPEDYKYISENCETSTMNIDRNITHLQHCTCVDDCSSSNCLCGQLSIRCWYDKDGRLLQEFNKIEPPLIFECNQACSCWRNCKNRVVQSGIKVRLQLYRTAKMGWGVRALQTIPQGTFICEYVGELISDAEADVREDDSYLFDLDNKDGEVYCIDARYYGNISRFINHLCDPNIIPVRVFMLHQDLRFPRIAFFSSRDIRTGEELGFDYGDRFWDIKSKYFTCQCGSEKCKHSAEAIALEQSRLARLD
How it was run: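 Compounds were preincubated with 20 nM G9a for 15 min, after which biotinylated H3K9 peptide (500 nM) and SAM (20 uM) started a 2 h room-temperature reaction. Monomethylated product was quantified by antibody-based AlphaScreen chemiluminescence.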
Note: nearly all actives have a fitted effect of over 75% in size.
Potency is the fitted concentration of half-maximal effect.

Row | SMILES | Potency | activity, negative = inhibition
1 | O=C(CC1C(=O)NCCN1CC(c1ccccc1)c1ccccc1)NCCc1cn[nH]c1 (stereo not given) | 44.7 µM (active) | –
2 | COc1ccc(C2/C(=C(/O)c3ccc(OC(C)C)cc3)C(=O)C(=O)N2CCCN2CCOCC2)cc1 (stereo not given) | 44.7 µM (active) | –
3 | COc1cc(NC(=O)c2noc3c2CSc2ccccc2-3)cc(OC)c1OC | 1.78 µM (active) | –
4 | O=c1c2ccccc2cnn1Cc1n[nH]c(=S)n1-c1ccccc1F | 31.6 µM (active) | –
5 | Cc1ccc(OC(=O)c2cncc(Br)c2)c(C)c1 | inactive | –
6 | O=C(NCc1ccc2c(c1)OCO2)c1ccc(Cl)s1 | inactive | –
7 | CCCNC(=O)C1CCC(Cn2c(=O)c3sccc3n(Cc3ccccc3F)c2=O)CC1 (stereo not given) | inactive | –
8 | O=C1OC(/C=C/c2ccccc2)=NC/1=C/c1ccco1 | inactive | –
9 | O=C(COC(=O)/C=C/c1ccc(OC(F)F)cc1)NC1CCCCC1 | inactive | –
10 | COc1ccc(CCNC(=O)c2ccc(CSCc3ccc(C)cc3)o2)cc1OC | inactive | –
11 | Cc1ccc(-n2ncc3c(N4CCC(C(N)=O)CC4)ncnc32)cc1 | inactive | –
12 | O=C(NCCc1cccc(F)c1)C1CCCN(c2nc3ccccc3s2)C1 (stereo not given) | – | 28.4% [at 102 µM] (inactive)
13 | COc1ccc2c(-c3ccccc3)cc(SCC(=O)N(C)C3CCS(=O)(=O)C3)nc2c1 (stereo not given) | inactive | –
14 | Cc1ccc2nc(/C(C#N)=C\c3ccc(OC(=O)c4cccs4)cc3)[nH]c2c1 | inactive | –
15 | O=C(CNC(=O)c1cccs1)N/N=C/c1cccc(Br)c1 | inactive | –
16 | CCN(Cc1ccccc1)S(=O)(=O)c1ccc2c(c1)CCCN2C(C)=O | inactive | –
17 | Cc1cccc(N2C(=O)C3C(c4ccccc4)OC4(C(=O)c5ccccc5C4=O)C3C2=O)c1 (stereo not given) | inactive | –
18 | S=C(NCCc1ccccc1)NCC1CCCO1 (stereo not given) | inactive | –
19 | Cc1ccc(C)c(Cn2c(=O)n(CCC(=O)NCc3ccc4c(c3)OCO4)c(=O)c3sccc32)c1 | inactive | –
20 | Cc1ccc(-n2nc(C)c3c(C)cc(=O)n(CC(=O)Nc4ccc(C(C)C)cc4)c32)cc1 | inactive | –
21 | Cc1ccc(-n2ncc3c(NCCCn4ccnc4)ncnc32)cc1Cl | inactive | –
22 | CC(=O)Nc1c(C)nn(-c2ccccc2)c1N1CCC(C(=O)Nc2cc(Cl)ccc2C)CC1 | inactive | –
23 | COc1ccc2[nH]cc(/C=C(/C#N)S(=O)(=O)c3ccccc3)c2c1 | – | -5.58% [at 102 µM] (inactive)
24 | C=CCNc1nnc(C)c2ccccc12 | inactive | –
25 | CC1CCN(S(=O)(=O)c2ccc3c(ccn3CCC(=O)NCc3ccc(N(C)C)cc3)c2)CC1 | 10 µM (active) | –

Row | SMILES | Potency | activity, negative = inhibition
26 | CN(C(=O)CSc1nnnn1-c1ccccc1)C1CCCCC1 | – | 3.58% [at 102 µM] (inactive)
27 | CCCC(=O)N1c2ccc(-c3csc(N)n3)cc2CC1C (stereo not given) | 70.8 µM (active) | –
28 | NS(=O)(=O)c1ccc(CCNC(=O)COC(=O)COc2cccc(C(F)(F)F)c2)cc1 | – | -4.95% [at 12.7 µM] (inactive)
29 | O=C(CN1CCN(c2ccc(F)cc2)CC1)Nc1cccc(C(F)(F)F)c1 | 50.1 µM (active) | –
30 | Cc1ccc(NC2(C#N)C(=O)Nc3ccccc32)cc1 (stereo not given) | – | -25.6% [at 2.33 µM] (inactive)
31 | COc1ccccc1CNS(=O)(=O)c1ccc(C)cc1 | inactive | –
32 | CCC(CC)c1nnc(NS(=O)(=O)Cc2ccccc2)s1 | 5.01 µM (active) | –
33 | COc1ccc(-c2cc(C(=O)N3CCN(Cc4ccc5c(c4)OCO5)CC3)on2)cc1OC | inactive | –
34 | Cc1cc(=O)n2[nH]c(-c3cccc(Cl)c3)cc2n1 | inactive | –
35 | Cc1ccccc1CSc1nc2c([nH]c3ccccc32)c(=O)n1C | inactive | –
36 | CC(=O)Nc1cccc(NC(=O)CSc2nccn2Cc2ccc3c(c2)OCO3)c1 | inactive | –
37 | CCOc1ccc(C(=O)NCC(=O)N2CCN(c3ccc(C(F)(F)F)cn3)CC2)cc1 | inactive | –
38 | CC1=C(C(N)=O)C(c2ccc3c(c2)OCO3)n2nc(-c3cccc(C)c3)nc2N1 (stereo not given) | 0.355 µM (active) | –
39 | Cn1nccc1C(=O)NC1CCCc2c1cnn2-c1ccccc1F (stereo not given) | – | 16.6% [at 0.501 µM] (inactive)
40 | CSCCC(NC(=O)COc1ccccc1)C(=O)N(C)CC(=O)Nc1ccc(C)cc1 (stereo not given) | inactive | –
41 | COc1ccc(CC(=O)Nc2nc(-c3ccc(F)c(F)c3)cs2)cc1OC | inactive | –
42 | COc1ccccc1C(=O)Nc1ccc(C)c(S(=O)(=O)N2CCCCC2)c1 | inactive | –
43 | COc1cc(C(c2c(NC(=O)c3ccco3)sc(C)c2C)N2CCOCC2)cc(OC)c1OC (stereo not given) | 50.1 µM (active) | –
44 | O=C1C(c2[nH]c3ccccc3c2O)=Nc2ccccc21 | 5.01 µM (active) | –
45 | CCOC(=O)C1=C(CN2CCCCCC2)NC(=O)NC1c1cccc([N+](=O)[O-])c1 (stereo not given) | – | -40.2% [at 102 µM] (inactive)
46 | Cc1ccc(S(=O)(=O)C(C#N)c2nc3ccccc3nc2N2CCCC2)cc1C (stereo not given) | 2.82 µM (active) | –
47 | COc1ccc(OC)c(-n2nnc(-c3nc(-c4cc(OC)c(OC)c(OC)c4)no3)c2C)c1 | inactive | –
48 | CN(C)CCN(Cc1ccccc1)S(=O)(=O)c1csc(C(N)=O)c1 | inactive | –
49 | Cc1ccc(-c2cc(C(=O)N/N=C/C=C/c3ccco3)c3ccccc3n2)cc1C | 44.7 µM (active) | –
50 | CCN(CC)c1ccc2oc(=O)c(C)nc2c1 | 11.2 µM (active) | –

Row | SMILES | Potency | activity, negative = inhibition
51 | Cc1nn(-c2ccc(N3CCCCC3)nn2)c(C)c1CCC(=O)NCc1ccccc1F | inactive | –
52 | O=C(CCS(=O)(=O)c1ccccc1)NC1CCCC1 | – | -7.56% [at 102 µM] (inactive)
53 | COc1cc(C(=O)NCc2ccncc2)cc(Br)c1OCc1ccccc1 | inactive | –
54 | COc1cc(C2NC(=O)NC(c3ccccc3)=C2C(C)=O)c(Br)cc1OCC(N)=O (stereo not given) | inactive | –
55 | COc1ccc([N+](=O)[O-])cc1C1NN=C(c2cccc3ccccc23)S1 (stereo not given) | 28.2 µM (active) | –
56 | Cc1cccc(CCNC(=O)c2ccc3c(c2)nc2n3CCC(C)C2)c1 (stereo not given) | inactive | –
57 | NC(=O)CCN1CCN(S(=O)(=O)/C=C/c2ccccc2)CC1 | inactive | –
58 | CN(c1ccccc1)S(=O)(=O)c1ccc(C(=O)NCCc2ccccc2)cc1 | inactive | –
59 | Cc1ccsc1CN(C(=O)c1oc2ccc(Br)cc2c1C)C1CCS(=O)(=O)C1 (stereo not given) | inactive | –
60 | O=C(Nc1ccc2c(c1)nc1n2CCCCC1)c1cc(S(=O)(=O)N2CCOCC2)ccc1Cl | inactive | –
61 | Cc1c(CNC(C)c2ccccc2)c(C(=O)O)c(C)n1Cc1c(F)cccc1Cl (stereo not given) | inactive | –
62 | CCS(=O)(=O)N1CCc2cc(C(=O)N3CCN(c4ccccc4OC)CC3)ccc21 | inactive | –
63 | Cc1cc(C)c2c3c(sc2n1)C(c1ccccc1)C(C#N)=C(N)O3 (stereo not given) | 14.1 µM (active) | –
64 | Cc1ccc(Cn2cc(CCC(=O)NCc3ccc(OC(C)C)cc3)c3ccccc32)cc1 | inactive | –
65 | Cc1nc2ccccn2c(=O)c1NC(=O)c1cccs1 | – | 2.42% [at 102 µM] (inactive)
66 | CCOc1ccccc1CNC(=O)C1CCCN(S(=O)(=O)c2ccc3c(ccn3C)c2)C1 (stereo not given) | inactive | –
67 | COc1cccc(C(=O)NNC(=O)c2ccccc2Br)c1 | inactive | –
68 | COc1ccc(NC(=S)Nc2ccc(S(N)(=O)=O)cc2)c(C)c1 | – | -45.2% [at 102 µM] (inactive)
69 | CCOC(=O)c1c(C)[nH]c(C)c1S(=O)(=O)N1CCC(C(=O)Nc2ccc(C)c(Cl)c2)CC1 | inactive | –
70 | COc1ccc(OCC(=O)Nc2cc(C)c(Cl)cc2OC)c([N+](=O)[O-])c1 | inactive | –
71 | Cc1nn(C(C)C(=O)NCCc2ccccc2)c(=O)c2c1sc1ccccc12 (stereo not given) | inactive | –
72 | O=S(=O)(c1ccc(Cl)cc1)c1nc(-c2ccco2)oc1N1CCCCC1 | – | 32.5% [at 12.7 µM] (inactive)
73 | Cc1ccc(NC(=O)C(=O)NCC(c2cccnc2)N2CCOCC2)cc1 (stereo not given) | inactive | –
74 | Cc1ccc(S(=O)(=O)c2cn(Cc3ccccc3)c3cc(N4CCCC4)c(F)cc3c2=O)c(C)c1 | inactive | –
75 | O=C(O)c1cc(S(=O)(=O)N(Cc2ccccc2)c2ccccc2)ccc1Cl | inactive | –

Row | SMILES | Potency | activity, negative = inhibition
76 | CCCCCC(=O)Nc1ccc(C(=O)N/N=C/c2ccc([N+](=O)[O-])cc2)cc1 | inactive | –
77 | CCCCSc1nnc(-c2ccc(NC(=O)CC)cc2)n1C | 50.1 µM (active) | –
78 | Cc1ccc(-c2noc(CSc3nnc(-c4ccc(Cl)cc4)n3C)n2)cc1 | inactive | –
79 | CN(C)c1nc(NN)nc(Nc2ccc(F)cc2)n1 | inactive | –
80 | COc1ccc(NC(=O)CN(C)C(=O)c2cc(C3CC3)nn2-c2ccccc2)cc1 | – | -2.32% [at 2.33 µM] (inactive)
81 | CC(C)c1ccc(C2C(C(=O)c3ccco3)=C(O)C(=O)N2CC2CCCO2)cc1 (stereo not given) | 44.7 µM (active) | –
82 | Cc1ccccc1CSc1nc(-c2ccccc2)nc2c1Cc1c(CO)cnc(C)c1O2 | inactive | –
83 | Cc1nc(SCCOc2ccc(Cl)cc2)[nH]c(=O)c1Cc1ccccc1 | inactive | –
84 | Cc1cccc(C(=O)Nc2nnc(S(=O)(=O)N3CCCCCC3)s2)c1 | inactive | –
85 | CC(C)(C)OC(=O)NCCCCCC(=O)N/N=C/c1coc2ccccc2c1=O | inactive | –
86 | CCOC(=O)N1CCc2c(sc3c2c(=O)n(Cc2ccccc2)c(=O)n3CC(=O)Nc2cccc(C)c2)C1 | inactive | –
87 | CCc1ccc(NC(=O)CN2C(=O)C(c3ccccc3)=NC23CCCCCC3)cc1 | inactive | –
88 | CCOc1ccccc1-c1cc(C(=O)N2CCOCC2)c2ccccc2n1 | inactive | –
89 | O=C(OCC(=O)N1CCc2ccccc21)c1ccc([N+](=O)[O-])cc1 | – | -12.4% [at 2.33 µM] (inactive)
90 | O=C(c1ccco1)n1nc(-c2ccc(Cl)cc2)nc1NCc1ccccc1 | inactive | –
91 | COc1ccc(-n2c(C)csc2=S)cc1 | inactive | –
92 | CCOc1ccc2c(c1)c(=O)c(S(=O)(=O)c1ccc(C)cc1)cn2CC | inactive | –
93 | CCOC(=O)C1=C(C)Nc2sc(C(=O)c3ccc(Br)cc3)c(N)c2C1c1ccc(C(=O)OC)cc1 (stereo not given) | – | 0.599% [at 12.7 µM] (inactive)
94 | Cc1ccc(C2CC(c3cccc(C)c3)n3nc(N)nc3N2)cc1 (stereo not given) | inactive | –
95 | CCOC(=O)C1CCN(S(=O)(=O)c2cc(F)ccc2OC)CC1 | inactive | –
96 | CCOc1ccc(CN2CCCN(C)CC2)cc1 | 10 µM (active) | –
97 | Cc1ccc([N+](=O)[O-])cc1S(=O)(=O)N1CCCN(C)CC1 | 56.2 µM (active) | –
98 | Cc1ccc(C(=O)NC(=S)Nc2ccc(N3CCOCC3)cc2)cc1 | 7.94 µM (active) | –
99 | COc1ccc(-c2noc(CCCC(=O)NC3CCCC3)n2)cc1OC | 79.4 µM (active) | –
100 | O=C(COC(=O)Cn1[nH]c(=O)c2ccccc2c1=O)Nc1ncc(Cl)cc1Cl | 56.2 µM (active) | –
